HDAC3 inhib = inhibitors of human histone deacetylase 3; recombinant HDAC3, fluorogenic peptide/trypsin coupled, fluorescence; inhibition, % at 8.3 µM; hit rate 0.15% among 320,000; AID 2718; in the data active = inhibition above about 26%, passing the limit was not always enough
Target sequence (O15379 whole entry, looked up): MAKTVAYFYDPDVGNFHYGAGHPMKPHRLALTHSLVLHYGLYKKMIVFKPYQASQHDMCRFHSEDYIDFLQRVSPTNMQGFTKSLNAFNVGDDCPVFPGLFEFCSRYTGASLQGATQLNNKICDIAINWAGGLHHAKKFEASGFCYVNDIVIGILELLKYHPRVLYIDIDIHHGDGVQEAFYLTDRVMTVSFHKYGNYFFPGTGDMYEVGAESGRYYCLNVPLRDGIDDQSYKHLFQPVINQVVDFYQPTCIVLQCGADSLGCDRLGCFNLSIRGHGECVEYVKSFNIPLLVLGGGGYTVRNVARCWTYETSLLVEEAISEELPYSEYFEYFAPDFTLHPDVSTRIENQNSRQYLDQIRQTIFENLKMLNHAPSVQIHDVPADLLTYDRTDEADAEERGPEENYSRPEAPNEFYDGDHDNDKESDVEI
ALR H2O2 inh = blocks human ALR sulfhydryl oxidase activity | P55789 | purified ALR, DTT oxidation, H2O2 HRP-luminol luminescence | inhibition, % (test concentration not listed) | hit rate 3.8% among 290,000 | AID 485317;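 active = mean replicate inhibition above about 79%, with every replicate also reaching it, limit read from the data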
Rce1 inh = blocks yeast Ras-converting enzyme | yeast membranes, quenched prenylated peptide cleavage fluorescence | calls only | hit rate 0.27% among 290,000 | AID 2563;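 active = fall in fluorescence gain of 50% or more versus controls, with final raw signal at or below 3038400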;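 note: plate controls were neutral control wells for no effect and wells lacking membranes for full effect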
Efflux pump inh = blocks antifungal efflux pumps in multiplex yeast assay | S. cerevisiae Candida pump triplex, Nile Red efflux | inhibition, % at 10 µM | hit rate 0.44% among 330,000 | AID 485275;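 active = plate passing quality check with inhibition over a set limit, or well fluorescence over plate mean plus 4 SD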;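 note: Nile Red retained in pooled yeast measured as flow cytometry median fluorescence; 0% = buffer negative control and 100% = Enniatin B positive control; higher means more Nile Red kept so more efflux inhibition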
Rtt109 HAT inh = C. albicans Rtt109 histone acetyltransferase inhibition; Q5AAJ8; purified Rtt109/Vps75, ThioGlo CoA-SH fluorescence, 4 h; inhibition, % at 34.9 µM; hit rate 0.16% among 330,000;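 active = inhibition of at least 50% in every replicate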
GRK2 aptamer HTS = human GRK2 inhibition via aptamer displacement | bead flow cytometry, FAM-aptamer displacement from GRK2 | P25098 | hit rate 0.59% among 330,000 | inhibition of aptamer binding, % at 10 µM;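 active = inhibition of aptamer binding above 40%, roughly 3 SD of noise, on plates passing a quality check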;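 note: median bead fluorescence of bound FAM aptamer so fluorescent compounds give negative values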
* = called active by the depositor; i = inactive; . = no result given; + = active, no number. Only some compounds are listed: those with a hit (about 4.5% of all), similar ones and a draw of the others.

SMILES | HDAC3 inhib | ALR H2O2 inh | Rce1 inh | Efflux pump inh | Rtt109 HAT inh | GRK2 aptamer HTS
CCCCn1c(O)c(/C=N/NC(=O)c2ccncc2)c(=O)[nH]c1=S | 6 | 99* | i | 0 | 13 | 4
Cc1ccc(/C=C2/C(=O)NC(=O)N(CC3CCCO3)C2=O)s1 (stereo not drawn) | 1 | 97* | i | 0 | . | 2
Cc1ccc(/C=C2/C(=O)NC(=O)N(CCc3ccc(F)cc3)C2=O)s1 | -7 | 29 | i | 0 | -2 | 0
Cc1ccc2c(c1)=C/C(=C\c1c(O)[nH]c(=S)[nH]c1=O)C(=O)N=2 | -3 | 97* | i | 0 | . | 7
CCN1CCN(C(=O)COc2ccc3oc4c(c3c2)CCCC4)CC1 | -1 | -10 | . | 0 | 0 | 0
Cc1ccccc1-n1c(C)cc(/C=C2/C(=O)NC(=O)N(Cc3ccco3)C2=O)c1C | 3 | 0 | i | 0 | . | 3
COc1cccc(CNC(=O)CCC(=O)N2C[C@H]3C[C@H](C2)c2cccc(=O)n2C3)c1OC | 4 | -5 | i | 0 | -13 | 1
Cc1cc(=O)oc2cc(OCC(=O)N3CCN(Cc4ccc5c(c4)OCO5)CC3)ccc12 | -7 | -4 | i | 1 | -12 | 2
O=C(Cc1ccccc1)Oc1cccc(-n2cnnn2)c1 | 12 | 98* | i | 0 | -3 | 3
CCC(=NCCC(c1ccccc1)c1ccccc1)c1c(O)n(C)c(=O)n(C)c1=O | 2 | -4 | i | 0 | -21 | 1
CC[C@@H](C(N)=O)N1CCCC1=O | 9 | -1 | i | 0 | . | 0
O=C1NC(=O)C(Nc2ccc(Cl)c(Cl)c2)C(=O)N1 | . | . | . | . | 0 | .
C/C(=N\Nc1ccccc1)c1c(O)n(-c2ccccc2)c(=O)[nH]c1=O | 3 | 99* | i | 0 | 5 | 0
CCN(CC)c1ccc(N=Cc2c(O)n(-c3cc(OC)ccc3OC)c(=O)[nH]c2=O)cc1 | -2 | 95* | i | 0 | -5 | 0
O=C1NC(=O)C2(Cc3ccccc3N3CCCC32)C(=O)N1c1ccccc1 (stereo not drawn) | 2 | -7 | i | 0 | -64 | 0
CC1=CC(=O)OC2CC3OC4C[C@@H](C)C5OC6CC7O[C@]8(C)C/C=C\C9OC%10CC%11OC(CC(C)C%12OCCO%12)CC(O)[C@]%11(C)OC%10CC9OC8C[C@]7(C)O[C@]6(C)CCC5OC4C[C@]3(C)OC12 (stereo partly drawn) | 6 | -4 | . | 2 | 15 | 1
CN=C(SCc1ccccc1)c1c(O)n(C)c(=O)n(C)c1=O | 6 | 98* | i | 0 | 6 | 2
Cc1ccc(/C=C2\C(=O)NC(=O)N(CCc3ccc(F)cc3)C2=O)s1 | 0 | 96* | . | 0 | -4 | 0
C#CCNc1ccncc1S(=O)(=O)NC(=O)NC(C)C | -8 | 2 | i | 0 | 6 | 3
C/C(=N\NC(=O)c1ccccc1O)c1c(O)n(Cc2ccccc2)c(=O)[nH]c1=O | -5 | 14 | i | 0 | 19 | 0
O=C1NC(=O)C2(Cc3ccccc3N3CCCC32)C(=O)N1 (stereo not drawn) | 1 | 99* | i | 0 | -23 | 0
CC(C)CCC1(CN2CCCC2=O)C(=O)NC(=O)NC1=O | 7 | -4 | i | 0 | -4 | 0
Cc1cc(/C=C2\C(=O)NC(=O)N(Cc3ccco3)C2=O)c(C)n1-c1ccc(C(=O)O)cc1 | . | 61 | i | 0 | 7 | 10
O=C1NC(=O)C(=Cc2ccc(-c3ccc(Cl)cc3)o2)C(=O)N1 | 0 | 94* | i | 0 | 1 | 5
Cc1ccc2c(c1)=NC(=O)/C(=C/c1c(O)[nH]c(=O)[nH]c1=O)C=2 | 1 | 9 | i | 0 | -44 | 2
SMILES | HDAC3 inhib | ALR H2O2 inh | Rce1 inh | Efflux pump inh | Rtt109 HAT inh | GRK2 aptamer HTS
Cn1c(O)c(C(=O)c2ccccc2)c(=O)n(C)c1=O | -1 | 46 | i | 0 | -1 | 2
C/C(=N\NC(=O)c1ccccc1)c1c(O)n(C2CCCCC2)c(=O)[nH]c1=O | -6 | 93* | i | 0 | 1 | 1
C/C(=N\Nc1ccccc1)c1c(O)n(C)c(=O)n(C)c1=O | 2 | 99* | i | 0 | -6 | 0
CC(Cc1ccccc1Sc1ccc(O)cc1)N(C)C (stereo not drawn) | 7 | 99* | i | 0 | 4 | 0
CCN(CC)c1ccc(CN(C)CCc2ccc(OC)c(OC)c2)cc1 | 0 | 99* | i | 0 | 8 | 4
C=CC[N+]1(C)CC[C@]23c4c5ccc(O)c4O[C@H]2C(=O)CC[C@@]3(O)[C@H]1C5 (stereo partly drawn) | 4 | 34 | + | 0 | -4 | 3
C/C(=N\Nc1ccccc1)c1c(O)n(Cc2ccccc2)c(=O)[nH]c1=O | -14 | 98* | i | 0 | 3 | 8
O=C1NC(=O)C(=Cc2ccc(Sc3ccccc3)o2)C(=O)N1 | 0 | 43 | i | 0 | 4 | 2
CC(C#N)CCC#N (stereo not drawn) | -6 | -12 | . | 0 | 6 | 4
O=c1c2ccccc2nc(CNCc2ccco2)n1-c1ccc(F)cc1 | . | . | i | 0 | -1 | 8
CCOc1ccc(N=C2SCCCN2C)cc1 | 9 | -1 | . | 0 | 4 | 5
O=C(Cn1cnc2sc3c(c2c1=O)CCCC3)NCCCC(=O)N1CCC2(CC1)OCCO2 | 10 | . | i | 0 | 8 | 2
Cc1ccc(-n2c(C)cc(/C=C3/C(=O)NC(=O)N(Cc4ccco4)C3=O)c2C)cc1 | 2 | 18 | i | 0 | -5 | 13
O=C1NC(=O)C(=Cc2ccc(-c3ccc(F)cc3O)o2)C(=O)N1 | 5 | 98* | i | 0 | -10 | 0
N#Cc1c(Cl)nc(Cl)c2c1CCN(Cc1ccccc1)C2 | -5 | -15 | + | 0 | -43 | 0
Cc1ccc(/C=C2\C(=O)NC(=O)N(CCc3ccc(F)cc3)C2=O)o1 | 5 | 6 | i | 0 | -6 | 0
O=C1NC(=O)C(=Cc2ccc(-c3ccc(S(=O)(=O)N4CCOCC4)cc3)o2)C(=O)N1 | -2 | 92* | i | 0 | 2 | 1
COc1ccc(OC)c(N2Cc3ccccc3C2=N)c1 | -1 | -3 | i | 0 | 21 | 0
Cc1ccc2c(C)c3ccc4ccccc4c3c[n+]2c1 | . | . | . | . | -4 | .

High-throughput results (PubChem BioAssay)
